Assay outcomes deposited in PubChem by National Center for Advancing Translational Sciences (NCATS).
Shown are actives, neighbours in structure and some others; about 6.5% of the full set was active somewhere.
HT1080 IDH1KD tx = kills HT-1080 cells with IDH1 knockdown; HT-1080 IDH1 knockdown viability, ATP luminescence, 48 h; Potency, µM (doses to about 46.1 µM), for inactives: top-dose activity, negative = toxicity, actives largely listed as cytotoxic; 360,000 compounds, 2% hits; AID 686971;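 also: potency is read from the fitted curve at half-maximal effect; 0% = DMSO wells and -100% = cell-free medium wells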
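Knockdown cells (IDH1KD HT-1080) received compounds 2 h after plating at 750 cells/well and were kept 48 h at 37 °C in 5% FBS RPMI. A CellTiter-Glo luminescence read gave % activity for curve fitting.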
TGFb inhibitor = TGF-b pathway inhibition. HepG2 CAGA-GFP TGF-b/SMAD3 reporter, GFP fluorescence, 18 h; TGF-beta stimulated, 500 pg/mL final. Potency, µM (top dose mostly 46.1 µM), without a hit: at the top dose activity, negative = inhibition, usual class: inhibitors. 410,000 compounds, 1.2% hits. AID 588855; also: potency is read from the fitted curve at half-maximal effect; % is scaled to controls: 0 for no effect and ±100 for the full control effect; nearly all actives have a fitted effect of over 65% in size
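HEPG2 CAGA-GFP cells (1000/well, DMEM with 1% FBS) were pre-incubated 2 h at 37 degrees C, given compound by pin tool, then stimulated with TGF-beta at 500 pg/mL final for 18 h before per-cell GFP fluorescence imaging.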
Giardia killer = Giardia lamblia killing; activity change, % at 7.66 µM, hits read low; Giardia lamblia trophozoite viability; 340,000 compounds, 0.15% hits; in the data active = activity change below about -80%; inconclusive = between about -30% and that limit;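 also: parasites exposed to compound for two days anaerobically before the ATP read; % is scaled to controls: 0 for no effect and ±100 for the full control effect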
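Anaerobic 48 hrs incubation at 37 deg C of 100 trophozoites/well with test compounds; ATPLite 1-Step luminescence, 15-30 min RT, reports cellular ATP as viability.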
HT1080NT lethal = kills 2HG-producing HT-1080-NT fibrosarcoma cells; HT-1080-NT fibrosarcoma viability, CellTiter-Glo ATP luminescence, 48 h; Potency, µM (series often up to 46.1 µM), inactives show top-dose activity, negative = less viability, actives largely listed as cytotoxic; 360,000 compounds, 1.6% hits; AID 686970;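 also: NT is the 2HG producing partner of a matched IDH1 knockdown line; potency is read from the fitted curve at half-maximal effect; 0% = DMSO-treated cells and -100% = media-only wells without cells; nearly all actives have a fitted effect of over 55% in size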
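Toxicity toward the 2HG-producing NT line was scored as %Activity, normalised to DMSO and no-cell wells, from CellTiter-Glo luminescence after 48 hours' treatment.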
HepG2 viability = counter-screen for TGF-b inhibitors: cytotoxicity in HepG2 cells. HepG2 CAGA-GFP viability, ATP luminescence, 18 h. Potency, µM (highest dose often 46.1 µM), inactives show top-dose activity change, negative = cytotoxicity, hits mostly cytotoxic. 410,000 compounds, 0.76% hits. AID 588856; also: potency is read from the fitted curve at half-maximal effect
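CellTiter-Glo luminescence gave cytotoxicity after 18 hours at 37 degrees C. The cells were HepG2 CAGA-GFP in 1% FBS DMEM, stimulated with 500 pg/mL TGF-beta after compound addition. %Activity was normalised to no-cell wells (complete cell-killing) and DMSO (no toxicity), and curves were fitted and classified.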
IL-1B inflam inh = inflammasome signaling inhibition, IL-1 beta readout; THP-1 LPS/ATP IL-1B secretion, AlphaLISA, 16 h; hits give low values; activity change, % at 57.5 µM; 360,000 compounds, 4.7% hits; AID 743279; in the data active = activity change below about -50%; inconclusive = mostly about -30% to -49%; also: % is scaled to controls: 0 for no effect and ±100 for the full control effect
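THP-1 cells pretreated 1 hr with compounds (up to 57.5 uM final), then stimulated with LPS (250 ng/mL final) plus ATP (1.25 mM final); secreted IL-1B measured by AlphaLISA after 16 hr, decreased signal indicating inhibition.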
Numbers without * were called inactive; ? = inconclusive; / = no result shown; [ ] = dose if it differs, or a comment. Unless noted, calls follow the shape of the dose curve; as a rule, active = well fitted curve in the direction sought with a large enough effect; inconclusive = small, poorly fitted or top-dose-only effect, or another doubt; inactive = no such curve, though single readings can be large; an effect the other way counts as inactive or inconclusive.

SMILES	HT1080 IDH1KD tx	TGFb inhibitor	Giardia killer	HT1080NT lethal	HepG2 viability	IL-1B inflam inh
CCOC(=O)C1=C(NC(=S)NC(=O)c2ccccc2)c2ccccc2CC1(C)CC (stereo not drawn)	?	0%	-15	-8%	-16%	-56*
COc1ccc(S(=O)(=O)N2CCOC23CCN(S(=O)(=O)c2ccccc2)CC3)cc1	9%	20%	14	17%	-15%	11
Cc1[nH]c(C)c(S(=O)(=O)N(C)Cc2ccccc2)c1C(=O)N1CCCC1	-1%	3%	-12	-6%	3%	6
Cc1ccc2cc(CN(CCCO)S(=O)(=O)c3ccccc3F)c(=O)[nH]c2c1C	-3%	16%	-3	-25%	-30%	-59*
CCOc1cc(-c2cc(-c3ccccc3)nc(N)c2C#N)ccc1O	-25%	25%	6	-29%	-51%	?
CCCNCc1cc(Br)ccc1OCC(=O)NCCc1ccccc1	-77%	-2%	-1	-64%	4%	-52*
Cc1cc(F)ccc1S(=O)(=O)Nc1nc2ccccc2nc1Cl	-9%	-4%	4	-9%	2%	-51*
O=[N+]([O-])c1ccc(CN2CCOCCOCCN(Cc3ccc([N+](=O)[O-])cc3)CCOCC2)cc1	?	?	14	-2%	-44%	-142*
CCCSCCCNC(=O)C1CCN(c2nc3ccccc3nc2C(F)(F)F)CC1	/	?	/	/	-5%	/
O=C(Nc1cccc(C(F)(F)F)c1)c1noc2c1CCc1ccccc1-2	/	14%	/	/	-21%	/
Cc1c(C(=O)N2CCCCC2)oc2ccc(Br)cc12	0%	0%	-23	7%	-26%	-17
COc1ccc(CCCc2nnc(SCc3nc4ccccc4c(=O)[nH]3)n2C)cc1C	-2%	-17%	-12	-14%	-15%	-18
Cc1cc(C(=O)OCC(=O)N2CCOCC2)ccc1[N+](=O)[O-]	17%	0%	15	21%	0%	-8
O=C(CSc1nc2ccccc2nc1SCC(=O)N1CCCCC1)N1CCCCC1	-26%	-20%	0	?	0%	-59*
O=C(NCC12CC3CC(CC(C3)C1)C2)c1cc2n(n1)C(C(F)(F)F)CC(c1ccco1)N2 (stereo not drawn)	-22%	-19%	4	?	-104%	-87*
CCC1CCCCN1c1cc(C)nc2cc(-c3cccc(C)c3)nn12 (stereo not drawn)	?	?	19	?	-14%	-99*
COc1ccc(N(C(=O)Cc2cccs2)C(C(=O)NC2CCCC2)c2ccncc2)cc1 (stereo not drawn)	-1%	2%	-5	5%	6%	-4
CCCOc1ccc(C(F)(F)F)cc1NS(=O)(=O)c1ccc(Cl)nc1	?	?	13	?	-15%	-65*
COc1ccc(OCC(=O)Nc2cccc3ncccc23)cc1	6%[9.24 µM]	18%	2	9%	12%	-18
C[C@@H]1CC=C[C@H]2[C@H]1C(=O)N(Cc1ccccc1)[C@H]2c1ccc2ccccc2c1Br	-16%	?	-6	-21%	13µM*	-75*
COc1cc2nc(N3CCCN(C)CC3)nc(NC3CCN(Cc4ccccc4)CC3)c2cc1OC	7.1µM*	3.2µM*	/	10µM*	-83%	/
CCN(CC)c1ccc(C(=O)OCc2cc(=O)oc3cc(O)ccc23)cc1	?	3%	3	?	-15%	54
CC1CCCN(C(=O)c2ccc([N+](=O)[O-])o2)C1 (stereo not drawn)	-4%	-14%	-84*	1%	-3%	-25
CC[n+]1c(/C=C2\Sc3ccccc3N2C)ccc2cccc(C)c21	10µM*	33%	-13	13µM*	-41%	-100*
C#CCOCCOCCOCCNc1nc(N2CCN(C(=O)CCCCCCCCCCNC(=O)[C@H](CCCCN)n3cc(CCCC(=O)O)nn3)CC2)nc(N2CCN(C(=O)CCCCCCCCCCNC(=O)[C@H](CCCCN)n3cc(CCCC(=O)O)nn3)CC2)n1	-25%	-11%	18	3%	-2%	-3
SMILES	HT1080 IDH1KD tx	TGFb inhibitor	Giardia killer	HT1080NT lethal	HepG2 viability	IL-1B inflam inh
COc1cc(OC)cc(Oc2ccc(S(=O)(=O)N3CCCCC3)cc2[N+](=O)[O-])c1	-24%	-10%	13	-19%	1%	-99*
CCOCCCNC(=S)Nc1ccc2nc(N3CCOCC3)cc(C)c2c1	1%	-8%	16	1%	1%	-12
COc1cccc2c1C(=O)c1c(O)c3c(c(O)c1C2=O)C[C@@](O)(C(=O)CO)C[C@@H]3O[C@H]1C[C@H](N)[C@@H](O)[C@H](C)O1	0.52µM*	3.2µM*	-22	0.26µM*	-32%	-27
COCCN(C(=O)c1ccco1)c1nnc(-c2ccc(OC)c(OC)c2)s1	17%	3%	19	14%	-1%	-59*
COc1ccc(CCNC(=O)CCN2C(=O)C(C)Oc3ccc(C)cc32)cc1OC (stereo not drawn)	-13%	0%	-11	0%	1%	0
COc1ccc2c(c1)[nH]c1c(N3CCN(Cc4ccc5c(c4)OCO5)CC3)ncnc12	?	20µM*	-2	-19%	-53%	-105*
O=C(c1ccccc1Br)N(Cc1ccccc1)c1ccccc1	-9%	-30%	-3	-10%	-19%	-57*
Cc1ccc(NC(=O)CCCCCN2C(=O)c3ccccc3C2=O)nc1	5%	10%	0	7%	-2%	36
N#CC1=C(N)Oc2cc(N)ccc2C1c1ccc(Cl)cc1 (stereo not drawn)	?	-20%	?	?	-14%	-75*
CCc1cc2c(CN3CCN(Cc4ccccc4)CC3)cc(=O)oc2cc1O	-25%	?	5	-24%	-46%	?
CCOC(=O)N1CCC(N(CCN(C)C)C(=S)Nc2ccccc2C)CC1	0%	3%	-5	-4%	-1%	-11
CCOC(=O)C1(Cc2ccccc2)CCN(Cc2ccc(C)s2)CC1	-29%	2%	-4	-17%	-1%	-26
Cn1c(-c2ccccc2)c(C#Cc2ccc(N)cc2)c2ccccc21	-7%	3.5µM*	3	-16%	-14%	-4
COc1ccc2c3c([nH]c2c1)[C@H]1C[C@H]2[C@H](C[C@@H](O)[C@H](OC)[C@H]2C(=O)O)CN1CC3	?	23%	5	?	3%	-82*
COCCCn1c(=O)c2sccc2n(Cc2ccc(C)cc2)c1=O	-2%	1%	5	2%	13µM*	-1
CCOC(=O)c1nnc(-c2ccc(C)cc2)nc1Sc1ccccc1Cl	1%	?	7	-9%	-12%	-97*
CC(NS(=O)(=O)c1ccc(CCC(=O)N2CCN(C)CC2)cc1)c1ccccc1 (stereo not drawn)	11%	-3%	12	3%	-7%	-5
O=C1S/C(=C\c2ccc(O)c([N+](=O)[O-])c2)C(=O)N1Cc1cccc([N+](=O)[O-])c1	9%	?	-82*	-5%	1%	38
